High-throughput results deposited in PubChem by National Center for Advancing Translational Sciences (NCATS).
A selection: hits, their analogues and other compounds. The true share with any hit is near 7.4%.
FLuc modulator = qHTS profiling assay for firefly luciferase inhibitor/activator using purifed enzyme and Km concentrations of substrates (counterscreen for miR-21 project). Potency, µM (top dose mostly 57.5 µM), usual class: inhibitors. hit rate 6.9% among 360,000. purified FLuc, Km substrates, luminescence inhibition. AID 588342, 2011. Luciferin 4-monooxygenase (Photinus pyralis), P08659; note: nearly all actives have a fitted effect of over 55% in size
Target sequence (P08659 whole entry, looked up): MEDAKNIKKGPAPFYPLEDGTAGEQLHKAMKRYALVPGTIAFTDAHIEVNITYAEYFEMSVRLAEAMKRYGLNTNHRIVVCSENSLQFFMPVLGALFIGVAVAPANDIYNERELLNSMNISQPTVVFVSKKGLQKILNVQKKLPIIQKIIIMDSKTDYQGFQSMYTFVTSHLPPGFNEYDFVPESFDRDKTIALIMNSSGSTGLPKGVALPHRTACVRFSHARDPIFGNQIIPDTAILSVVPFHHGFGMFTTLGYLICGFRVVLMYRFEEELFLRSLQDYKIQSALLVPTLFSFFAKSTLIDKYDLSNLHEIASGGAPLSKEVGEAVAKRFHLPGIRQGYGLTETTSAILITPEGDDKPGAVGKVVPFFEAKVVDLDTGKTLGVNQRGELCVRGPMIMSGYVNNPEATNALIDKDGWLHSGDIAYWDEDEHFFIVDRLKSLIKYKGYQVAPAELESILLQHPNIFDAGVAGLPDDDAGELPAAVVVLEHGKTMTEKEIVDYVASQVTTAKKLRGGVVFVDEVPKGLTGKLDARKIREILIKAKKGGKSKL
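Purified P. pyralis luciferase, 10 nM final, with Km-level 10 uM D-luciferin and 10 uM ATP in 50 mM Tris acetate pH 7.5, 10 mM Mg acetate, 0.01% Tween-20, 0.05% BSA; 6-point qHTS titration about 60 µM downward; luminescence read.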
NPC1 prom act = qHTS Assay for NPC1 Promoter Activators. Potency, µM (doses to about 9.22 µM), usual class: activators. Huh7 NPC1 promoter luciferase reporter, 24 h. AID 485313, 2010. hit rate 2.4% among 320,000; note: nearly all actives have a fitted effect of over 60% in size
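Cells: Huh7 expressing luciferase under the NPC1 promoter, 1500/well. Seeded 2 h, compound added, incubated 24 h at 37 °C. Luciferase reagent, 10 min ambient, then luminescence.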
SMN2 splice up = qHTS Assay for Enhancers of SMN2 Splice Variant Expression | HEK293 SMN2-luciferase splicing reporter, luminescence, 30-36 h | hit rate 2.8% among 210,000 | Potency, µM (titrated, usually from 46.1 µM), most hits filed as activators; note: nearly all actives have a fitted effect of over 55% in size
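HEK293 cells carry an SMN2 minigene-luciferase reporter in which exon 7 inclusion puts luciferase in frame. Cells were seeded at 2000 cells/well, attached for 10-12 hours, then exposed to compounds for 30-36 hours at 37C before ONE-Glo luminescence.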
ELG1 genotox = qHTS screen for small molecules that induce genotoxicity in human embryonic kidney (HEK293T) cells expressing luciferase-tagged ELG1 | Potency, µM (titrated, usually from 46 µM), hits mostly activators | hit rate 1.3% among 330,000 | HEK293T ELG1-luciferase reporter, luminescence, 16 h; note: nearly all actives have a fitted effect of over 60% in size
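ELG1-luciferase HEK293T cells, 2,000/well; compound pinned in; 16 hr, 37 °C, 5% CO2; ONE-Glo, 30 min RT; luminescence on CCD imager.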
Rab9 prom act = qHTS Assay for Rab9 Promoter Activators. Huh7 Rab9 promoter-luciferase reporter, luminescence, 24 h. Potency, µM (doses to about 9.22 µM), actives largely listed as activators. hit rate 2.8% among 320,000. AID 485297, 2010; note: nearly all actives have a fitted effect of over 60% in size
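Luminescence from Amplite-detected luciferase (10 minutes, ambient) reports Rab9 promoter activation. Before that, stable Rab9-luciferase Huh7 cells (1500/well, reduced-serum OP-MEM I plus 10% FBS) were exposed to compound for 24 hours at 37C.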
Numbers stand for hits; . = inactive; ? = inconclusive; / = no result shown; [ ] = another dose, or the depositor's remark. Calls come from the whole dose curve; as a rule, active = well fitted curve in the direction sought with a large enough effect; inconclusive = small, poorly fitted or top-dose-only effect, or another doubt; inactive = no such curve, though single readings can be large; an effect the other way counts as inactive or inconclusive.

SMILES	FLuc modulator	NPC1 prom act	SMN2 splice up	ELG1 genotox	Rab9 prom act
CCOc1ccc2nc(Cl)sc2c1	.	.	.	.	.
O=C1OCCC1Sc1nnc(-c2ccc(Cl)cc2Cl)o1 (stereo not given)	1.3µM	.	/	.	.
CNC(=O)COC(=O)/C=C/c1cn(-c2ccccc2)nc1-c1ccc(C)o1	15.1µM	.	/	.	.
O=c1c2ccccc2oc2cc(NCCCN3CCOCC3)ccc12	11µM	4µM	/	?	3.5µM
CCN(CC)c1cc(C)c2cc(NC(=O)/C=C/c3ccccc3Cl)ccc2n1	.	/	.	/	/
COc1ccc(-c2cc([C@H](O)C3CCCCN3)c3ccccc3n2)cc1 (stereo not given in full)	/	/	.[9.22 µM]	/	/
Cc1cc(=O)oc2cc(NC(=O)c3ccnn3C)ccc12	?	2.8µM	/	16µM	4µM
O=C(NCCc1ccccc1)c1ccc2c(c1)OCCCO2	0.0601µM	.	/	?	?
COc1ccc(/C=N\NC(=O)c2cc3c(ccc4ccccc43)o2)cc1O	12µM	.	/	.	.
Cc1cccc(Cn2cccc2CNS(=O)(=O)c2ccc(C)c(C)c2)c1	.	/	/	/	/
O=C(O)C1CC(=O)N(c2ccc(OCc3ccccc3Cl)cc2)C1 (stereo not given)	?	.	.	.	.
O=c1c(CCc2ccccc2)nc2cnc(N3CCNCC3)nc2n1Cc1ccc(F)cc1	/	/	.	/	/
CC(=O)Nc1cccc(NC(=O)COc2ccc3c(c2)CCC3)c1	8.5µM	.	/	.	.
CCCC(=O)Nc1ccc2c(c1)nc1n2CCN(C2CCCCC2)C1	.	.	.	.	.
CCN(CC)c1sc(S(=O)(=O)c2ccccc2)nc1S(=O)(=O)c1ccc(C)cc1	.	/	.	/	/
CCCCNC(=O)Nc1ccon1	.	.	.	.	.
CCc1ccccc1NC(=O)Nc1ccc(F)cc1	?	.	/	.	.
CC(C)(C)Nc1oc(-c2ccccc2)nc1-c1cccc2ccccc12	/	/	.	/	/
NC(=O)C1=C[C@H](c2ccc3c(c2)OCO3)C[C@H](OCc2ccc(CO)cc2)O1	15µM	?	/	?	?
COc1ccccc1N=CC=C1OC(C)(C)C(C)(C)O1	.	.	.	.	.
O=C(CC1CCCCC1)Nc1ccc(-c2ccc3nncn3n2)cc1	.	.	.	.	.
CCOC(=O)c1cnc(SCC(C)C)nc1N	6.75µM	3.16µM	14.1µM	?	2.51µM
O=C(c1ccc2c(c1)CCN2S(=O)(=O)c1ccc(Cl)cc1)N1CCN(c2ccccc2)CC1	.	/	.	/	/
CCN(CC)c1ccc(/C=N/NC(=O)Nc2nonc2N)cc1	13µM	.	?	.	.
O=C(COc1ccccc1[N+](=O)[O-])N1CCCc2ccccc21	.	.	/	.	.
SMILES	FLuc modulator	NPC1 prom act	SMN2 splice up	ELG1 genotox	Rab9 prom act
COc1ccc(CC(=O)N2CCc3cc(OC)c(OC)cc3C2COc2ccc3c(C)cc(=O)oc3c2)cc1OC (stereo not given)	.	/	.	/	/
O=C(/C=C/c1ccccc1Cl)c1ccccc(=O)c1O	?	.	.	.	.
COC(=O)C1=C(C(=O)OC)[C@@H]2N(C)c3ccccc3[C@@]23C[C@@H](C(=O)OC)N(S(=O)(=O)c2c(C)noc2C)C3=N1	/	/	.[9.22 µM]	/	/
COc1ccc(-c2nc(SCC(=O)Nc3c(C)cc(C)cc3C)n[nH]2)cc1	15µM	/	/	/	/
CC(=O)Oc1ccc(C(=O)Nc2ccccc2C(=O)Nc2cccc(C(=O)O)c2)cc1	4.3µM	.	/	.	.
Cc1[nH]c2ccc(C(=O)OCC(=O)Nc3cccc(S(N)(=O)=O)c3)cc2c1C	16.9µM	.	/	.	.
O=C(NCc1ccccc1Cl)c1cnc2sc(N3CCOCC3)nn2c1=O	.	/	/	/	/
CN(C)c1ccc(N=Nc2ccc(C(=O)O)cc2)cc1	0.239µM	0.0126µM	/	.	0.0002µM
Cc1nn(-c2ccccc2)c2c1cc1c(=O)[nH]c(=O)nc-1n2-c1cccc(C(F)(F)F)c1	.	/	.	/	/
COCCn1c(C)cc(C(=O)COC(=O)c2ccc(NC(=O)CC#N)cc2)c1C	10.7µM	2.82µM	11.2µM	?	2.24µM
COc1ccc2cc(-c3[nH]ncc3CN3CCCCO3)ccc2c1	15µM	.	/	.	?
COc1cc(NC(=O)c2cc(OC)c(OC)c(OC)c2)c(OC)cc1NC(=O)CN1CCCCC1	13.5µM	.	.	.	.
